In the library only some 2.4% were active in any assay of this set; here they are far more common.
MLLE-PAM2 inh = inhibitors of PABP1 MLLE–PAM2 peptide binding, primary screen, biochemical, fluorescence polarization, FITC-PAM2, GST-MLLE; inhibition, % at 20 µM; 360,000 tested, 0.36% active; Polyadenylate-binding protein 1 (Homo sapiens), P11940; in the data active = inhibition above about 35%, passing the limit was not always enough;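 note: plate controls were DMSO wells with GST-MLLE for no effect and wells lacking GST-MLLE protein for full effect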
PHOSPHO1 block = PubChem AID 1565. recombinant PHOSPHO1, absorbance phosphatase assay. inhibition, % at 13.3 µM. 290,000 tested, 1.1% active; in the data active = inhibition above about 60%
Target sequence (Q8TCT1 whole entry, looked up): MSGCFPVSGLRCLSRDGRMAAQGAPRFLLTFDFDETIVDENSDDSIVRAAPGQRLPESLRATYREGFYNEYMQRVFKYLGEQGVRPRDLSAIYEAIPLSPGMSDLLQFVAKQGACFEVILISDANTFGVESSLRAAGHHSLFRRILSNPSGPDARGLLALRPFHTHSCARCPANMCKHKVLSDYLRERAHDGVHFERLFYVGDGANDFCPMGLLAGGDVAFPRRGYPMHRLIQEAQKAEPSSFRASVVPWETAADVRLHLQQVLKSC
eIF4H inh = human eIF4H binding inhibitors, primary screen, translation initiation inhibitor project, biochemical, uHTS, fluorescence polarization; eIF4H fluorescence polarization binding assay; inhibition, % at 35 µM; 290,000 tested, 0.94% active;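 note: calls also rest on retests at 20 µM and on dose response follow-up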
HMGR II inh = inhibitors of E. faecalis class II HMGR, primary screen, biochemical, Enterococcus faecalis; HMG-CoA reductase (Enterococcus faecalis, mvaE); purified E. faecalis HMGR, NADPH absorbance 340 nm kinetic; inhibition, % at 10 µM; 190,000 tested, 0.41% active;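 active = inhibition above a set limit, the median over all tested compounds plus 3 SD, cut at about 9.5% in these data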;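 note: enzyme runs in reverse so mevalonate oxidation gives rising NADPH absorbance; 0% = complete reaction with DMSO and 100% = background rate lacking mevalonate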
PABP polyA inh = PABP poly(A) RNA binding inhibitors, primary screen, biochemical, fluorescence polarization, uHTS; 290,000 tested, 1% active; calls only at 35 µM;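 note: calls also rest on retests at 20 µM and on dose response follow-up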
Starred values were filed as active, the others as inactive; i = inactive; . = not tested or not shown; + = active, no number. Unless noted, the rule behind the calls is not given here.

SMILES	MLLE-PAM2 inh	PHOSPHO1 block	eIF4H inh	HMGR II inh	PABP polyA inh
CC(=O)c1c(C)[nH]c(C(=O)OCC(=O)Nc2ccc([N+](=O)[O-])cc2Cl)c1C	2	-2	-1	-8	+
COc1cc(NC(=O)c2ccccc2)c(OC)cc1NC(=O)CN1C(=O)NC2(CCCCC2C)C1=O (configuration not stated)	-78	.	.	.	.
CC1CCCCN1C(=O)CSc1nc(C2CC2)nc2ccccc12 (configuration not stated)	3	36	-4	.	i
CC(=O)Nc1nc2n(n1)C(c1ccc(F)cc1)C=C(c1ccccc1)N2 (configuration not stated)	34	30	-8	0	i
COc1cc(/C=C2\N=C3CCCCCN3C2=O)ccc1O	-92	67*	100	-7	i
Cc1sc2nc3ccc(NCc4ccco4)nn3c(=O)c2c1C	41*	31	24	-2	i
Cc1sc2nc(COC(=O)c3ccc(Cl)c(N)c3)[nH]c(=O)c2c1C	-21	25	74*	.	+
Fc1ccc(NCc2nnc(SCc3nnc(-c4ccccc4)o3)n2Cc2ccccc2)cc1	-57	23	58*	1	i
Clc1ccccc1-c1cc2nc(NCc3ccco3)ccn2n1	7	.	.	.	.
CC(=O)c1sccc1NC(=O)c1ccccc1C(=O)O	2	16	3	.	i
Cc1ccccc1OCC(=O)Nc1nnc(COc2ccccc2)s1	9	25	2	.	i
COc1ccccc1NC(=O)Nc1cccnc1	-11	24	11	4	i
S=c1[nH]nc(-c2ccccc2)n1CC1CCCO1 (configuration not stated)	2	-12	0	-9	i
CC1CCCC2(C1)NC(=S)N(c1ccccc1)N2 (configuration not stated)	-42	57	1	2	i
O=C(Nc1ccccc1Cl)C(Cl)C(=O)c1ccccc1 (configuration not stated)	23	8	8.0*	1	i
CCC1=[N+](C)CCn2c(C)ccc21	-129	69*	-1	-2	i
CCCCc1ccc(NC(=O)CC(C)(C)C)cc1	2	6	98*	-5	+
COc1ccc(COc2cc(-c3cccc(OC)c3)nc3ccc(NC(=O)c4ccc(OC)cc4)cc23)cc1	3	67*	-1	-1	i
COc1ccc(-c2nnc(CSc3ncnc4sc5c(c34)CCC5)o2)cc1OC	5	-8	53*	.	+
CCOCCCn1c(=NC(=O)c2cccs2)c(C#N)cc2c(=O)n3cccc(C)c3nc21	124	6	55	.	+
Cc1ccsc1C(=O)OCC(=O)N1CCc2ccccc2C1	-17	-8	3	-1	i
Cc1ccc(N(C(=O)C(F)(F)F)C(C(=O)NC2CCCCC2)c2cccs2)cc1C (configuration not stated)	3	60*	-4	-1	i
N#Cc1ccsc1NC(=O)CN1CCN(c2ccc(O)cc2)CC1	-21	4	98*	-4	i
CCCCCC(=O)N1CC2(CC)CN(C(=O)CCCCC)CC(CC)(C1)C2=O	-8	46	99*	.	+
N#Cc1c(-c2ccco2)ccn(Cc2ccc(F)cc2)c1=O	-27	3	-4	1	i
SMILES	MLLE-PAM2 inh	PHOSPHO1 block	eIF4H inh	HMGR II inh	PABP polyA inh
S=c1[nH]ncn1/N=C/c1ccccn1	-31	98*	8	-2	i
NC(=O)C1C(=O)c2ccccc2C1(C[N+](=O)[O-])c1ccccc1 (configuration not stated)	20	.	.	.	.
NC(=O)CN1C(=O)C(O)(CC(=O)/C=C\c2ccc3c(c2)OCO3)c2ccccc21 (configuration not stated)	1	-5	4	-1	i
Cc1cccc2c1N(CCCOc1ccccc1)C(=O)C2=O	5	30	-7	-8	i
O=C(Nc1ccc(N2CCOCC2)cc1)c1csc([C@H]2C[C@H](O)[C@@H](CO)O2)n1	8	.	.	.	.
COc1ccc(NS(=O)(=O)c2ccc(NC(=S)NC(=O)c3cccc(F)c3)cc2)nn1	38*	11	-2	-7	i
CCCCNC(=O)c1cn(C)c2ccc(S(=O)(=O)N3CC(C)CC(C)C3)cc2c1=O (configuration not stated)	-6	2	0	.	i
CCC1c2ccc(C)n2CCN1C(=O)Nc1ccc(F)cc1 (configuration not stated)	0	-12	113*	-3	+
CC(C)Oc1ccc(C(=O)Nc2ccc(N(C)C)cc2)cc1	-12	76*	4	-6	i
Cc1ccc(N=C2NC(=O)/C(=C/C=C/c3ccco3)S2)cc1	-39	0	76*	-4	+
Cc1onc(-c2ccccc2Cl)c1C(=O)Nc1nnc(C(C)C)s1	-5	1	-2	-6	i
Cc1ccc(-c2ccc(/C=C3\SC(N4CCOCC4)=NC3=O)o2)cc1	-70	2	-4	12*	i
COc1ccc(S(=O)(=O)N2CCC(O)(c3ccc(Cl)cc3)CC2)cc1	0	5	7	-5	i
O=C1/C(=C/c2ccncc2)SC(=S)N1Cc1ccccc1	28	1	-5	.	i
O=C(COC(=O)c1cccc([N+](=O)[O-])c1)Nc1ncc(Br)s1	-1	.	.	.	.
Cc1ccc(CNC(=O)C(N=C2NS(=O)(=O)c3ccccc32)C(C)C)cc1 (configuration not stated)	1	.	.	.	.
Cc1ccc2nc(N3CCCCC3)c(C=O)c(=O)n2c1	.	28	-3	-5	i
O=C(c1ccc2nc(-c3ccco3)c(-c3ccco3)nc2c1)N1CCN(c2ncccn2)CC1	24	-17	85*	-3	+
Cc1ccc2c(cnn2C(=O)CCC(=O)NC2CCCCC2)c1	6	10	13	.	i
N#Cc1c(-c2ccccc2)nc(SCC(=O)N(c2ccccc2)c2ccccc2)[nH]c1=O	-7	-4	-9	-3	i
Clc1ccc(N=c2ssnc2Cl)cc1	27	89*	-9	1	i
Cc1ccc(SC2CC(=O)N(c3ccc4c(c3)OCCO4)C2=O)cc1 (configuration not stated)	42*	-30	-8	-6	i
CCn1c(SCC(=O)N2CCN(c3ccc(F)cc3)CC2)nc2ccccc2c1=O	6	-31	-4	1	i
CCC(=NCCc1ccc(OC)c(OC)c1)C1=C(O)CC(C)(C)CC1=O	-1	23	+	1	i
COc1ccccc1NC(C)=[N+](C)CCNS(=O)(=O)c1ccc(Cl)cc1	-29	10	0	.	+
Cn1c(=O)oc2cc(S(=O)(=O)NCc3ccc(F)cc3)ccc21	-5	3	28	.	i

Source: PubChem BioAssay
